Assay results published in PubChem BioAssay AID1159580 (chemical genetic matrix, 2015).
Several values for one entry are separate records, joined by “and”; a condition that tells them apart may be missing. Equal entries are not always repeated. Hit rate of the full screen: of about 5,500 compounds, about 2,000 (36%) were called active. About 18% were inconclusive and are not listed. Cut-off read from the data, not from the text of the source: active = normalized growth mostly below about 0.91 (no sharp cut-off); inconclusive = no clear call, values can overlap the other calls; inactive = mostly above about 0.92. This is one part of the list.

Assay: chemical genetic growth profiling, strain panel (AID 1159580);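 note: tested at 20 µM; growth read once vehicle control cultures reached saturation at 30 °C; 1 = growth at the plate median or of vehicle wells; lower values mean less growth of the strain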
Settings: S. cerevisiae deletion strains, growth OD

Measured: normalized growth

COc1ccc(Cl)cc1C(=O)NCCc1ccc(S(=O)(=O)NC(=O)NC2CCCCC2)cc1
inactive: locus YAL013W, strain DEP1, active compounds read low 0.982 | locus YAL021C, strain ccr4, active compounds read low 1.01 | locus YAL026C, strain drs2, active compounds read low 1 | locus YAL030W, strain snc1, active compounds read low 1 | locus YAL040C, strain CLN3, active compounds read low 0.984 | locus YBL061C, strain skt5, active compounds read low 1 | locus YBR009C, strain hhf1, active compounds read low 0.993 | locus YBR021W, strain FUR4, active compounds read low 1.03 | locus YBR023C, strain chs3, active compounds read low 1 | locus YBR171W, strain sec66, active compounds read low 1.01 | locus YBR229C, strain ROT2, active compounds read low 0.956 | locus YBR231C, strain swc5, active compounds read low 0.997 | locus YBR279W, strain paf1, active compounds read low 1.01 | locus YCL011C, strain gbp2, active compounds read low 1.01 | locus YCL016C, strain dcc1, active compounds read low 0.992 | locus YCL029C, strain bik1, active compounds read low 0.99 | locus YCL061C, strain MRC1 (second series), active compounds read low 1 | locus YCL061C, strain MRC1, active compounds read low 1 | locus YCL069W, strain vba3, active compounds read low 1 | locus YCR088W, strain abp1, active compounds read low 1.01 | locus YDL005C, strain med2, active compounds read low 1.01 | locus YDL035C, strain GPR1, active compounds read low 0.973 | locus YDL040C, strain nat1, active compounds read low 1 | locus YDL074C, strain BRE1, active compounds read low 0.909 | locus YDL101C, strain DUN1, active compounds read low 0.978 | locus YDL134C, strain PPH21, active compounds read low 0.976 | locus YDL185W, strain tfp1, active compounds read low 0.959 | locus YDL192W, strain arf1, active compounds read low 0.997 | locus YDR001C, strain nth1, active compounds read low 1 | locus YDR069C, strain doa4, active compounds read low 1.01 | locus YDR101C, strain arx1, active compounds read low 1.01 | locus YDR137W, strain rgp1, active compounds read low 0.973 | locus YDR150W, strain NUM1, active compounds read low 0.971 | locus YDR159W, strain sac3, active compounds read low 1.01 | locus YDR162C, strain NBP2, active compounds read low 0.903 | locus YDR195W, strain ref2 0.927 | locus YDR297W, strain sur2, active compounds read low 1 | locus YDR318W, strain mcm21, active compounds read low 1.02 | locus YDR334W, strain swr1, active compounds read low 0.993 | locus YDR335W, strain msn5, active compounds read low 1.01 | locus YDR363W, strain ESC2, active compounds read low 0.968 | locus YDR388W, active compounds read low 0.995 | locus YDR392W, strain spt3, active compounds read low 0.918 | locus YDR502C, strain sam2, active compounds read low 0.989 | locus YEL003W, strain gim4, active compounds read low 0.997 | locus YEL037C, strain rad23, active compounds read low 1 | locus YEL061C, strain CIN8 (second series), active compounds read low 0.996 | locus YEL061C, strain CIN8, active compounds read low 0.984 | locus YER002W, strain NOP16, active compounds read low 1.02 | locus YER015W, strain faa2, active compounds read low 1 | locus YER016W, strain bim1, active compounds read low 1 | locus YER110C, active compounds read low 0.999 | locus YER111C, strain swi4, active compounds read low 1 | locus YER155C, strain BEM2 (second series), active compounds read low 0.996 | locus YER155C, strain BEM2, active compounds read low 0.994 | locus YER167W, strain BCK2, active compounds read low 1.01 | locus YFR010W, strain ubp6, active compounds read low 1.01 | locus YGL078C, strain dbp3, active compounds read low 0.979 | locus YGL086W, strain mad1, active compounds read low 1.02 | locus YGL167C, strain pmr1, active compounds read low 1 | locus YGL173C, strain kem1, active compounds read low 1 | locus YGL227W, strain vid30, active compounds read low 0.998 | locus YGL240W, strain doc1, active compounds read low 0.994 | locus YGL248W, strain PDE1, active compounds read low 0.973 | locus YGL253W, strain hxk2, active compounds read low 1 | locus YGR078C, strain PAC10, active compounds read low 0.958 | locus YGR135W, strain pre9, active compounds read low 0.979 | locus YGR229C, strain SMI1, active compounds read low 0.954 and 0.937 | locus YGR252W, strain gcn5, active compounds read low 1.12 | locus YHR013C, strain ard1, active compounds read low 0.969 | locus YHR027C, strain rpn1, active compounds read low 1.01 | locus YHR030C, strain SLT2, active compounds read low 1 and 0.996 | locus YHR079C, strain IRE1 (second series), active compounds read low 1.01 | locus YHR079C, strain IRE1, active compounds read low 0.993 | locus YHR094C, strain hxt1, active compounds read low 0.996 | locus YHR129C, strain ARP1, active compounds read low 0.993 | locus YHR142W, strain chs7, active compounds read low 1.01 | locus YHR200W, strain rpn10, active compounds read low 1.01 | locus YIL066C, strain RNR3, active compounds read low 0.962 | locus YIL073C, strain SPO22, active compounds read low 1.06 | locus YIL125W, strain kgd1, active compounds read low 0.998 | locus YIR030C, strain dcg1, active compounds read low 1.01 | locus YJL092W, strain hpr5, active compounds read low 1 | locus YJL095W, strain BCK1 (second series), active compounds read low 0.997 | locus YJL095W, strain BCK1, active compounds read low 0.963 and 0.978 | locus YJL115W, strain asf1, active compounds read low 1 | locus YJL129C, strain trk1, active compounds read low 0.994 | locus YJL134W, strain LCB3, active compounds read low 0.993 | locus YJL154C, strain vps35, active compounds read low 0.996 | locus YJL164C, strain tpk1, active compounds read low 0.995 | locus YJL166W, strain qcr8, active compounds read low 1.01 | locus YJL168C, strain set2, active compounds read low 0.998 | locus YJL187C, strain SWE1 (second series), active compounds read low 0.943 | locus YJL187C, strain SWE1, active compounds read low 1.01 | locus YJR043C, strain POL32, active compounds read low 1.03 | locus YJR066W, strain TOR1, active compounds read low 0.934
